Screening data from PubChem BioAssay.
Most compounds without a hit are left out; they make up all but 2.9% or so of the library.
ADAM10 inh = inhibitors of human ADAM10 | O14672 | AID 720582 | inhibition, % at 7 µM | recombinant ADAM10, EDANS/DABCYL FRET peptide cleavage, 3 h | 370,000 tested, 0.62% active;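 active = inhibition above a per-campaign cutoff equal to the mean of compounds falling between control-based bounds plus 3 SD, cut at about 20% in these data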;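 also: 0% = DMSO wells while the 100% control is not disclosed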
PLCb3 inh = inhibitors of human phospholipase C beta3 | inhibition, % at 12.2 µM | 370,000 tested, 0.18% active | AID 720704 | Q01970 | Purified PLC-beta3, fluorogenic substrate, fluorescence;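 also: 0% = median of compound wells on plate and 100% = full blocker control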
PLC-gamma1 inh = PLC-gamma1 (human) inhibition, primary screen; P19174; purified PLC-gamma1, fluorogenic substrate, fluorescence; inhibition, % at 12.2 µM; 370,000 tested, 0.84% active; AID 720700; in the data active = inhibition above about 9.5%
ADAM17 inh = inhibits human ADAM17 | P78536 | recombinant ADAM17, EDANS/DABCYL FRET peptide cleavage | inhibition, % at 6.95 µM | 370,000 tested, 0.83% active | AID 720648;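 active = inhibition above the mean of compounds lying between control limits plus 3 SD, set per campaign, cut at about 8.5% in these data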;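 also: 0% = DMSO-only wells as the low control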
proKLK7 act = activators of human kallikrein-7 zymogen; P49862; purified proKLK7, EDANS-DABCYL substrate fluorescence; 100% is mature enzyme control, 0% vehicle; activation, % at 7 µM; 370,000 tested, 0.9% active; AID 652039;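 active = activation above the mean of all tested compounds plus 3 SD, computed per campaign excluding outliers beyond control limits, cut at about 13% in these data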
ADAM10 counter = inhibits human ADAM10 in ADAM17 exosite counter-screen; inhibition, % at 6.95 µM; 2,900 tested, 47% active; recombinant ADAM10, EDANS/DABCYL FRET peptide cleavage, 3 h; shares compounds with ADAM17 inh; AID 743256;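 active = mean inhibition over the triplicate runs exceeds the activity threshold set in the earlier primary screen, cut at about 20% in these data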;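 also: 0% = DMSO wells and 100% = marimastat wells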
ADAM17 confirm = confirmation of inhibitors of human ADAM17; shares compounds with ADAM17 inh; recombinant ADAM17, EDANS/DABCYL QFRET peptide cleavage; inhibition, % at 6.95 µM; 2,900 tested, 65% active;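 active = mean inhibition across replicates above the hit cutoff set in the primary screen, cut at about 8.5% in these data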;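 also: 0% = DMSO wells and 100% = marimastat wells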
PLCgamma1 ctr = PLC-gamma1 inhibition, counter-screen for PLC-beta3 hits; shares compounds with PLC-gamma1 inh; purified PLC-gamma1, fluorogenic substrate, fluorescence; inhibition, % at 12.3 µM; 3,300 tested, 3.1% active; AID 743258; in the data active = inhibition above about 9.5%
PLCbeta3 conf = human PLC-beta3 inhibition, confirmation. shares compounds with PLC-gamma1 inh. purified PLC-beta3, fluorogenic substrate fluorescence. AID 743261. 3,300 tested, 1% active. inhibition, % at 12.3 µM
* = called active by the depositor; i = inactive; nt = no result shown. Rule as the data show it, unless noted: active = inhibition above about 11%; inactive = the rest.

SMILES	ADAM10 inh	PLCb3 inh	PLC-gamma1 inh	ADAM17 inh	proKLK7 act	ADAM10 counter	ADAM17 confirm	PLCgamma1 ctr	PLCbeta3 conf
COc1cccc(NC(=O)c2ccc(-c3ccc([N+](=O)[O-])cc3)o2)c1	7	-9	-7	0	-1	nt	nt	nt	nt
CC12CCC(=O)N1C(C(=O)Nc1ccc(S(=O)(=O)N3CCCCC3)cc1)CS2 (stereo unspecified)	-18	-10	2	-1	0	nt	nt	nt	nt
O/N=C/c1ccccc1OCc1ccccc1F	2	1	-1	6	1	nt	nt	nt	nt
O=C(NC(Cc1ccccc1)C(=O)N1CCCCC1)c1ccccc1 (stereo unspecified)	2	6	13*	9.3*	0	8	5	-6	-5
O=S1(=O)[C@H]2CC3O[C@]2(C[C@@H]3c2ccc(F)cc2)CN1Cc1ccc(Cl)cc1	-2	2	3	-2	0	nt	nt	nt	nt
COc1ccc(NS(=O)(=O)c2ccc3[nH]c(=O)[nH]c3c2)cc1	4	-7	3	3	0	nt	nt	nt	nt
Cc1ccc([N+](=O)[O-])cc1NC(=O)c1ccccc1	1	1	0	-3	0	nt	nt	nt	nt
O=C(OCC(=O)N1CCCc2ccccc21)c1ccccc1NCCO	i	i	i	i	6	nt	nt	nt	nt
COC(=O)[C@]12C[C@H](CC(=O)NCCCCc3ccccc3)C(=O)N(Cc3ccccc3)C1=C[C@H](C(C)C)O[C@@H]2C1CC1	17	5	10*	17*	1	26*	13*	-3	-1
CCCCCCSC1=C(C#N)C(=O)NC2(CCCCC2)S1	12	8	14*	9.0*	0	19	9.0*	1	0
Cc1ccc2c(c1)c1c(c(=O)n(-c3ccccc3)c(=O)n1CC(=O)NCC1CCCO1)n2C (stereo unspecified)	-254	-51	-33	-80	1	nt	nt	nt	nt
S=C(NCCc1ccccn1)Nc1cccc(Cl)c1	-3	4	3	2	0	nt	nt	nt	nt
COc1ccc(-c2cn[nH]c2N)cc1	4	4	12*	8.8*	-1	6	1	-8	-2
C=CCc1cccc(CNc2nc3ccccc3n2CCN2CCOCC2)c1O	14	14*	10*	12*	0	11	9.3*	-5	1
CNC(=O)C1=C(C)n2c(nc3ccccc32)NC1c1ccc(OC)cc1 (stereo unspecified)	-22	-22	-20	-8	-2	nt	nt	nt	nt
CCC(CC)C(=O)Nc1c2c(nn1-c1ccc(OC)cc1)CS(=O)C2 (stereo unspecified)	8	6	12*	8.7*	-1	19	8	-6	-16
C=CCNC(=O)C1CCN(S(=O)(=O)CC)CC1	3	-2	2	-4	0	nt	nt	nt	nt
CC(=O)c1cccc(S(=O)(=O)NCCC(=O)Nc2ccc(S(N)(=O)=O)cc2)c1	-3	-2	0	0	-1	nt	nt	nt	nt
OCC1(Cc2cccc(Cl)c2)CCCN(Cc2sc(N3CCCC3)nc2Cl)C1 (stereo unspecified)	13	-2	13*	10*	1	17	9.7*	0	-28
O=C(NC(=S)Nc1ccc(Cc2ccncc2)cc1)c1ccccc1F	9	-4	15*	12*	0	2	2	-4	-4
CSc1ncnc2[nH]ncc12	-14	0	1	-3	0	nt	nt	nt	nt
CCOC(=O)c1ccc(NS(=O)(=O)c2ccc(-c3coc(C)n3)cc2)cc1	6	-2	7	3	1	nt	nt	nt	nt
CCCCN(C(=O)CN1C(=O)C2CCCCC2C1=O)c1c(N)n(Cc2ccccc2)c(=O)[nH]c1=O (stereo unspecified)	-6	-5	1	-2	0	nt	nt	nt	nt
CCn1nc(C)c(/C=N/NC(=S)Nc2ccc(Cl)cc2Cl)c1C	17	12*	4	8.7*	0	9	3	-2	-2
